According to PubChem BioAssay (NCI):
Where “and” joins values, the source holds several entries; their conditions need not be identical. Equal entries are not always repeated. The panel holds about 83,000 compounds, 20% with a hit somewhere; the sample as a whole holds those more often.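 The endpoint reported here, percent growth, reads 100 for growth as untreated, 0 for no net growth and -100 for all cells dead.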 Calls of active or inactive are those of the source. The calls were made as follows: active = growth percent below 10; inactive = the rest.

Experiments:
Experiment in all cases: NCI-60 one-dose screen, 48 h (100 = growth as untreated, 0 = no growth, -100 = all killed)
HCT-15 colon = tested on: HCT-15 colon
SNB-75 CNS = tested on: SNB-75 CNS
SNB-19 CNS = tested on: SNB-19 CNS
U251 CNS = tested on: U251 CNS
PC-3 prostate = tested on: PC-3 prostate
SK-MEL-5 melanoma = tested on: SK-MEL-5 melanoma
UACC-62 melanoma = tested on: UACC-62 melanoma
LOX IMVI melanoma = tested on: LOX IMVI melanoma
SK-MEL-28 melanoma = tested on: SK-MEL-28 melanoma
HT29 colon = tested on: HT29 colon

Measured: growth

CC/C(=C(/c1ccc(O)cc1)c1ccc(OCCN(C)C(=O)COCCOCCNC(=O)c2ccc3c(c2)CN([C@@H]2CCC(=O)NC2=O)C3=O)cc1)c1ccccc1
inactive: HCT-15 colon; 1 µM 105% | HCT-15 colon; 10 µM 106% | SNB-75 CNS; 1 µM 54.5% | SNB-75 CNS; 10 µM 34.7% | SNB-19 CNS; 1 µM 85.5% | SNB-19 CNS; 10 µM 75.5% | U251 CNS; 1 µM 98.3% | U251 CNS; 10 µM 90.8% | PC-3 prostate; 1 µM 49.6% | PC-3 prostate; 10 µM 39.3% | SK-MEL-5 melanoma; 1 µM 95.2% | SK-MEL-5 melanoma; 10 µM 84.1% | UACC-62 melanoma; 1 µM 93.1% | UACC-62 melanoma; 10 µM 91.6% | LOX IMVI melanoma; 1 µM 98% | LOX IMVI melanoma; 10 µM 97.2% | SK-MEL-28 melanoma; 1 µM 101% | SK-MEL-28 melanoma; 10 µM 97.5%

CN1C(=O)C2(C(C#N)=C(c3ccc(Cl)cc3)Nc3c2c(-c2ccccc2)nn3-c2ccccc2)c2ccccc21 (centres undefined)
inactive: HCT-15 colon; 10 µM unless noted 87.6% | HT29 colon; 10 µM unless noted 85.2% | SNB-75 CNS; 10 µM unless noted 69.4% | SNB-19 CNS; 10 µM unless noted 87% | U251 CNS; 10 µM unless noted 102% | PC-3 prostate; 10 µM unless noted 85.8% | SK-MEL-5 melanoma; 10 µM unless noted 88.1% | UACC-62 melanoma; 10 µM unless noted 69.5% | LOX IMVI melanoma; 10 µM unless noted 55.3%

COc1ccc2[nH]cc(-c3cc4nc(-c5cn(C)c6ncccc56)cc(N)n4n3)c2c1
active: HCT-15 colon; 10 µM unless noted -25.1% | HT29 colon; 10 µM unless noted -59.1% | U251 CNS; 10 µM unless noted -42.4% | PC-3 prostate; 10 µM unless noted 9.79% | SK-MEL-5 melanoma; 10 µM unless noted -56.5% | LOX IMVI melanoma; 10 µM unless noted -85.3%
inactive: SNB-75 CNS; 10 µM unless noted 51.8% | SNB-19 CNS; 10 µM unless noted 26% | UACC-62 melanoma; 10 µM unless noted 85.9%

CC1(C)CC(=O)C2=C(C1)OC(N)=C(c1nc3ccccc3[nH]1)C2c1ccc(Cl)cc1 (centres undefined)
inactive: HCT-15 colon; 10 µM unless noted 39.8% and 106% | HT29 colon; 10 µM unless noted 86.8% and 115% | SNB-75 CNS; 10 µM unless noted 65.4% and 124% | SNB-19 CNS; 10 µM unless noted 50% and 99.9% | U251 CNS; 10 µM unless noted 45.1% and 112% | PC-3 prostate; 10 µM unless noted 35.6% and 107% | LOX IMVI melanoma; 10 µM unless noted 42.9% and 107%
-40.8% (active) and 104% (inactive): SK-MEL-5 melanoma; 10 µM unless noted
-22.9% (active) and 94.3% (inactive): UACC-62 melanoma; 10 µM unless noted

NC1(c2ccc(-c3ccc4ncnc(NCc5ccccc5)c4c3)cn2)COC1
inactive: HCT-15 colon; 10 µM unless noted 109% and 102% | HT29 colon; 10 µM unless noted 122% and 108% | SNB-75 CNS; 10 µM unless noted 115% and 103% | SNB-19 CNS; 10 µM unless noted 100% and 98.8% | U251 CNS; 10 µM unless noted 112% and 108% | PC-3 prostate; 10 µM unless noted 94.4% and 105% | SK-MEL-5 melanoma; 10 µM unless noted 101% and 107% | UACC-62 melanoma; 10 µM unless noted 104% and 94% | LOX IMVI melanoma; 10 µM unless noted 99% and 102%

O=C(Nc1ccc(Br)cc1)Nc1ccc(-c2ccc3c(c2)NC(=O)/C3=C\c2ccc[nH]2)cc1
inactive: HCT-15 colon; 10 µM unless noted 42.8% | HT29 colon; 10 µM unless noted 23.1% | SNB-75 CNS; 10 µM unless noted 59.2% | SNB-19 CNS; 10 µM unless noted 75.2% | U251 CNS; 10 µM unless noted 39.5% | PC-3 prostate; 10 µM unless noted 52.6% | SK-MEL-5 melanoma; 10 µM unless noted 33.1% | UACC-62 melanoma; 10 µM unless noted 24.7% | LOX IMVI melanoma; 10 µM unless noted 25.6%

Cn1cc(-c2cc(N)n3nc(-c4c[nH]c5ccccc45)cc3n2)c2cc(F)ccc21
active: HCT-15 colon; 10 µM unless noted -77.5% | HT29 colon; 10 µM unless noted -35.4% | U251 CNS; 10 µM unless noted -39.4% | LOX IMVI melanoma; 10 µM unless noted -80.7%
inactive: SNB-75 CNS; 10 µM unless noted 71.5% | SNB-19 CNS; 10 µM unless noted 15% | PC-3 prostate; 10 µM unless noted 17.4% | SK-MEL-5 melanoma; 10 µM unless noted 67.4% | UACC-62 melanoma; 10 µM unless noted 66.3%

COc1cncc(-c2ccc3ncnc(N4CCc5ccc(Cl)cc54)c3c2)c1
active: PC-3 prostate; 10 µM unless noted 6.75% | SK-MEL-5 melanoma; 10 µM unless noted -16.7% | LOX IMVI melanoma; 10 µM unless noted 6.64%
inactive: HCT-15 colon; 10 µM unless noted 11.9% | HT29 colon; 10 µM unless noted 31.4% | SNB-75 CNS; 10 µM unless noted 24.3% | SNB-19 CNS; 10 µM unless noted 35.9% | U251 CNS; 10 µM unless noted 51% | UACC-62 melanoma; 10 µM unless noted 16.3%

Cc1nc(N)ncc1-c1ccc2ncnc(N3CCc4cc(F)c(Cl)cc43)c2c1
inactive: HCT-15 colon; 10 µM unless noted 55.5% | HT29 colon; 10 µM unless noted 67.2% | SNB-75 CNS; 10 µM unless noted 15.7% | SNB-19 CNS; 10 µM unless noted 68.3% | U251 CNS; 10 µM unless noted 67% | PC-3 prostate; 10 µM unless noted 54.4% | SK-MEL-5 melanoma; 10 µM unless noted 77.1% | UACC-62 melanoma; 10 µM unless noted 71.8% | LOX IMVI melanoma; 10 µM unless noted 60.9%

CC/C(=C(\c1ccc(O)cc1)c1ccc(OCCN(C)C(=O)CCOCCNC(=O)c2ccc3c(c2)CN([C@@H]2CCC(=O)NC2=O)C3=O)cc1)c1ccccc1
inactive: HCT-15 colon; 1 µM 110% | HCT-15 colon; 10 µM 103% | HT29 colon; 1 µM 95% | HT29 colon; 10 µM 89% | SNB-75 CNS; 1 µM 59% | SNB-75 CNS; 10 µM 64.2% | SNB-19 CNS; 1 µM 92.7% | SNB-19 CNS; 10 µM 90.1% | U251 CNS; 1 µM 95.3% | U251 CNS; 10 µM 92.6% | PC-3 prostate; 1 µM 54.2% | PC-3 prostate; 10 µM 52.9% | SK-MEL-5 melanoma; 1 µM 95.4% | SK-MEL-5 melanoma; 10 µM 87.9% | UACC-62 melanoma; 1 µM 95.9% | UACC-62 melanoma; 10 µM 95% | LOX IMVI melanoma; 1 µM 104% | LOX IMVI melanoma; 10 µM 94.4% | SK-MEL-28 melanoma; 1 µM 102% | SK-MEL-28 melanoma; 10 µM 102%

CN1CCN(C(=O)Oc2cc3c(c4ccccc24)[C@H](CCl)CN3C(=O)c2cc3cc(OCCCN4CCC4)ccc3[nH]2)[C@@H]2CSSC[C@H]21
active: HCT-15 colon; 10 µM unless noted 2.11% | HT29 colon; 10 µM unless noted 2.15% | SNB-75 CNS; 10 µM unless noted -64.6% | SNB-19 CNS; 10 µM unless noted -64.6% | U251 CNS; 10 µM unless noted -42.8% | PC-3 prostate; 10 µM unless noted -12.2% | SK-MEL-5 melanoma; 10 µM unless noted -74.1% | UACC-62 melanoma; 10 µM unless noted -81.9% | LOX IMVI melanoma; 10 µM unless noted -61.6%
